Only a selection was taken, and hits are over-represented in it overall.
RGS4 inh: inhibitors of human regulator of G protein signaling 4; P49798; Transcreener GDP fluorescence polarization, RGS4-accelerated GTP hydrolysis; Potency, µM (series often up to 114 µM), inactives show at the highest dose activity change, negative = inhibition, most hits filed as inhibitors; hit rate 0.039% among 390,000; note: potency is the fitted concentration of half-maximal effect; % is set by controls: 0 for no effect and ±100 for the full control effect; nearly all actives have a fitted effect of over 75% in size
Target sequence (P49798 whole entry, looked up): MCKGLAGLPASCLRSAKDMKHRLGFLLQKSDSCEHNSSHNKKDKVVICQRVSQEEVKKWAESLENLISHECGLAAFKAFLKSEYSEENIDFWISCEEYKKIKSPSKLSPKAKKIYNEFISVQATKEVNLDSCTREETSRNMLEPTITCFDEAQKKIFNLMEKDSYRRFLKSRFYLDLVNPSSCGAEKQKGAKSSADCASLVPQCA
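MLSMR compounds (23 nl, pin-transferred) preincubated 10 min at room temperature with a 500nM (2x) first reagent, then RGS4 at 900nM (2x) plus Transcreener GDP mix added; fluorescence polarization (620/688 nm) read before and after 90 min at 30 °C.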
S-ASM inh: human S-ASM enzyme inhibition; placental ASM, HMU-PC fluorogenic substrate, 60 min; hit rate 0.006% among 340,000; AID 504937; Potency, µM (series often up to 57.5 µM), for inactives: at the top dose activity change, negative = inhibition, actives largely listed as inhibitors; note: potency is the fitted concentration of half-maximal effect
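qHTS format. ASM enzyme prepared from human placenta hydrolyses the fluorogenic substrate HMU-PC0 (9 uM final) over 60 min at 37 °C after a 10 min compound preincubation.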
Mito fusion yeast: inhibitors of mitochondrial division or activators of mitochondrial fusion; AID 485298; S. cerevisiae fusion-defective mutant growth rescue, CellTiterGlo 48 h; Potency, µM (doses to about 46.1 µM), inactives show at the highest dose growth rescue (activation), usual class: activators; hit rate 0.23% among 320,000; note: potency is the fitted concentration of half-maximal effect; % of control where 0% means no effect; nearly all actives have a fitted effect of over 45% in size
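Temperature-sensitive fusion-defective S. cerevisiae (e.g. fzo1-1, mgm1-5) were grown with compound in YPEG medium (3% ethanol, 3% glycerol) for 48 hours at 37C. Growth rescue was measured as viability by CellTiterGlo luminescence after 10 minutes at ambient.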
ClpP mod: qHTS Assay for Activators of ClpP | ATP-dependent Clp protease proteolytic subunit (Bacillus subtilis (strain 168)), P80244 | purified B. subtilis ClpP, FRET peptide cleavage, 20 min | hit rate 1.9% among 340,000 | Potency, µM (highest dose often 57.5 µM), for inactives: top-dose activity change, negative = active; active = well fitted falling curve with a large enough effect; inconclusive = small, poorly fitted or top-dose-only effect; inactive = no such curve, though single readings can be large or run the other way; note: potency is the fitted concentration of half-maximal effect; the source files actives as falling curves though it sought activators and does not explain the sign; nearly all actives have a fitted effect of over 65% in size
Target sequence (P80244 whole entry, looked up): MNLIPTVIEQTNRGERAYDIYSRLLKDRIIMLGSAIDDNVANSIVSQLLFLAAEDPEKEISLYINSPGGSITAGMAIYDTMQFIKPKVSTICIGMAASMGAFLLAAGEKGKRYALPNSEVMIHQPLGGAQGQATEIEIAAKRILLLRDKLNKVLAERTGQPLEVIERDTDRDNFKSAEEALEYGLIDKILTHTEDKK
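Buffer: 100 mM Tris/HCl pH8, 100 mM KCl, 0.05% low protease BSA, 2.5% glycerol, 0.01% Tween-20. ClpP 10 microg/mL final; 20 min RT; delta FRET normalized to ADEP and DMSO controls.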
LDHA inh: inhibitors of human lactate dehydrogenase A; P00338; purified LDHA, NADH/diaphorase-resazurin fluorescence; hits give low values; activity change, % (values are at about 110 or 230 µM); hit rate 0.15% among 480,000; in the data active = activity change below about -30%; inconclusive = mostly about -25% to -30%;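 note: plate controls were DMSO wells for no effect and wells without enzyme for full effect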
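Remaining NADH was detected by diaphorase (0.133 mg/mL) converting 37 µM resazurin to fluorescent resorufin, read at 0 and 20 minutes. The preceding 5-minute room-temperature reaction used 2 nM LDHA, 0.2 mM sodium pyruvate and 0.06 mM NADH at pH 7.4.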
mIDH1 inhibitor: inhibitors of human mutant IDH1 R132H | Potency, µM (titrated, usually from 76.6 µM), for inactives: at the top dose activity change, negative = inhibition, usual class: inhibitors | AID 602179 | IDH1-R132H enzyme, NADPH consumption, diaphorase/resazurin fluorescence | hit rate 0.093% among 390,000; note: potency is the fitted concentration of half-maximal effect; % is set by controls: 0 for no effect and ±100 for the full control effect; nearly all actives have a fitted effect of over 65% in size
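IDH1-R132H (0.5 ug/mL) preincubated 30 min with compound, then NADPH (0.016 mM) and alpha-KG (2 mM) added; 80 min at RT, pH 7.5. Remaining NADPH coupled via diaphorase/resazurin to fluorescence (540/590 nm); concentration-response curves normalized to no-enzyme control.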
An asterisk follows results filed as active; i = inactive; ? = inconclusive; . = no result shown; ! = not confirmed by another sample; [ ] = dose if it differs, or a comment. Unless noted, calls come from the whole dose curve; as a rule, active = well fitted curve in the direction sought with a large enough effect; inconclusive = small, poorly fitted or top-dose-only effect, or another doubt; inactive = no such curve, though single readings can be large; an effect the other way counts as inactive or inconclusive.

SMILES	RGS4 inh	S-ASM inh	Mito fusion yeast	ClpP mod	LDHA inh	mIDH1 inhibitor
Cc1cc(C(=O)COC(=O)c2ccc(O)cc2)c(C)n1Cc1ccco1	-25%	-1%	?	1%	0	-1%
Cc1cccc(NC(=O)NC(=O)CN(C)Cc2ccccc2)c1C	.	.	.	.	1	.
Cc1oc(-c2ccc(C(=O)NC3CCCC3)cc2)nc1CS(=O)c1ccccc1 (stereo not given)	.	.	.	.	-2	.
CCn1cc(S(=O)(=O)c2ccc(OC)cc2)c(=O)c2cc(F)c(N3CCCCCC3)cc21	4%	.	.	-14%	-6	-8%
O=c1c2c(-c3ccc(Cl)cc3)noc2ncn1Cc1ccc(F)cc1Cl	.	.	.	.	-1	.
Cn1c(=O)c2sccc2n(CC(=O)NCC2CCCO2)c1=O (stereo not given)	.	.	.	.	-41*	.
COCCCNc1nc2ccccc2nc1NS(=O)(=O)c1ccc(Cl)cc1	11%	-2%	14µM*	-20%	-5	3%
OC(c1ccccc1)c1nc2ccccc2[nH]1 (stereo not given)	23%	3%	0%	16µM*	-12	-1%
Cc1c(NC(=S)N/N=C/c2cccc(O)c2)c(=O)n(-c2ccccc2)n1C	-30%	3%	-2%	0%	2	2%
CC1CCCN(C(=O)CCc2nnc(-c3ccc4c(c3)OCO4)o2)C1 (stereo not given)	17%	3%	-5%	?	3	4%
CCOc1ccc2cc(C#N)c(SCC(=O)N3CCOCC3)nc2c1	-11%	12%	7%	25µM*	-12	2%
O=C(NCc1ccccc1)C12CC3CCC(CC(C3)C1)C2	.	.	.	.	10	.
Cc1ccc(-c2cc3nc(-c4ccccc4)cc(N)n3n2)cc1	30%	84%	6%	25µM*	-6	2%
COC(=O)c1cc2oc3ccccc3c2n1Cc1c(F)cccc1Cl	19%	.	.	2.5µM*	-20	.
CCc1ccc(CNc2ccc3c(c2)ncn3C)cc1	9%	-1%	-8%	28µM*	23	5%
CCCn1c2c(c(=N)c3c1CCC3)CCCC2	-6%	4%	6%	-2%	-36*	-8%
CCCCCn1c(=O)[nH]c2cc(C(=O)NCc3ccccc3)ccc2c1=O	17%	.	.	-24%	-15	26%
COc1ccc2c3c(c(=O)oc2c1OCC(=O)O)CCCC3	-22%	0%	-5%	20µM*	-3	-1%
Cc1ccn2c(/C=N/OCc3ccc(F)cc3)c(-c3ccc(Cl)cc3)nc2c1	20%	-3%	-1%	?	-3	-1%
O=C(Cn1cc(C(=O)c2ccccc2)c2ccccc21)NCc1ccccc1	.	.	.	.	-35*	.
Cc1ccc(NC(=O)Nc2nnc(C(C)C)s2)cc1C	.	.	.	.	1	.
NC(=O)Cc1ccc(C(=O)CSc2ccc3c(c2)OCCCO3)s1	.	.	.	.	10	.
Cc1noc(C)c1CSCC(=O)Nc1cc(Cl)ccc1N1CCCCC1	-1%	-2%	?	25µM*	-9	5%
O=C(Oc1ccccc1)c1cc(O)c(O)c(O)c1	.	.	.	-15%	-35*	.
O=Nc1ccc2oc(=O)ccc2c1	6µM*	.	-54%	.	.	.
SMILES	RGS4 inh	S-ASM inh	Mito fusion yeast	ClpP mod	LDHA inh	mIDH1 inhibitor
COc1cccc(CNC(=O)c2cc3ccccc3[nH]2)c1	.	.	.	.	-6	.
CCOC(=O)C(CC)Oc1ccc2c(=O)c(Oc3ccccc3Br)coc2c1 (stereo not given)	.	.	.	.	-31*	.
CC1=C(C(=O)OC(C)C)C(c2cccnc2)C2=C(CC(C)(C)CC2=O)N1 (stereo not given)	9%	i	-3%	28µM*	-1	2%
O=C(Cn1ccc2ccccc21)Nc1ccc2c(c1)OCO2	31%	-1%	0%	.	-36*!	-8%
C=CCN1C(=O)S/C(=C/c2ccc(Sc3nc4ccccc4[nH]3)o2)C1=O	-42%	-7%	22µM*	1%	1	11%
Cc1c(NC(=O)c2cc3cc(Br)ccc3[nH]2)c(=O)n(-c2ccccc2)n1C	.	.	.	.	0	.
COc1ccc2oc(C(=O)OCC(=O)N(Cc3ccccc3)C(C)C)c(C)c2c1	5%	-3%	13%	32µM*	-6	2%
COc1ccc(CN2CCC(N3CC(C)OC(C)C3)CC2)c(OC)c1 (stereo not given)	12%	-6%	-13%	.	-32*	-6%
COc1nc2c(C)cccc2cc1-c1noc(-c2ccco2)n1	-23%	-1%	9%	?	2	6%
COCc1cc(C)nc(OCC(=O)N/N=C/c2ccccc2)c1C#N	1%	-1%	.	.	-1	1%
Cc1c(-c2ccccc2)oc2c(C(=O)NCCCO)cccc2c1=O	.	.	.	.	8	.
COc1ccc2c(c1)CC/C2=N\OC(=O)c1ccccc1OC	-22%	2%	35µM*	0%	-2	8%
Cc1ccc(C(=O)Nc2cc(Cl)ccc2N2CCCCC2)s1	?	-9%	18%	?	2	9%
CCOC(=O)N1CCN(c2nc(-c3ccco3)cc(C(F)(F)F)n2)CC1	-1%[11.4 µM]	-1%	0%	3%	-1	4%
Cc1ccc(C)c(C(=O)Nc2nc3ccccc3[nH]2)c1	-33%	3%	-5%	.	0	2%
Cc1nn(C)c2sc(C(=O)NCc3ccccc3)cc12	.	.	.	.	-1	.
CC(=O)N1N=C(c2ccc(C(C)(C)C)cc2)OC1(C)C	-9%	-1%	-4%	32µM*	1	8%
CCC(C)(C)C1CCc2c(sc(NC(=O)C(C)(C)C)c2C#N)C1 (stereo not given)	.	.	.	.	0	.

Compound activity as filed in PubChem BioAssay.
